# In PubChem BioAssay AID651592 (Sanford-Burnham Center for Chemical Genomics, 2012):
# Activity calls are given as the source filed them.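 How the source made its calls: active means NF-kB reporter IC50 at most 10 µM, IL-8 IC50 within fivefold of it with bacterial filtrate but not with TNF-alpha; inactive means the rest.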
# Assay: inhibitors of NFkB activation in CF airway cells, SAR follow-up, KKLEB cells, panel, IL8 HTRF, NFkB-GFP (AID 651592);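 further: immortalized cystic fibrosis airway epithelial KKLEB cells with an NF-kB GFP reporter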
# Details: PAF/TNFa-induced NFkB-GFP / IL8 HTRF, CF-PAF assay, mean of runs
row,Structure (SMILES),outcome
1,O=C(Nc1ccc(N2CCN(C(=O)c3ccccc3F)CC2)cc1)c1cc(Br)cc(Br)c1,inactive
2,CCOc1ccc(NCc2cc3c(C(C)(C)C)nn(-c4ccccc4)c3[nH]c2=O)cc1,inactive
3,O=C(Nc1ccc(N2CCN(C(=O)c3ccccc3F)CC2)cc1)c1ccccn1,inactive
4,O=C(Nc1ccc(N2CCN(C(=O)c3ccccc3)CC2)cc1)c1ccncc1,inactive
5,Cc1ccc(CNCc2cc3c(C(C)(C)C)nn(-c4ccccc4)c3[nH]c2=O)cc1,inactive
6,Cc1ccc(NCc2cc3c(C(C)(C)C)nn(-c4ccccc4)c3[nH]c2=O)cc1,inactive
7,O=C(Nc1ccc(N2CCN(C(=O)c3ccccc3F)CC2)cc1)c1cccnc1,inactive
8,O=C(Nc1ccc(N2CCN(C(=O)c3ccccc3F)CC2)cc1)c1cccc(Br)c1,inactive
9,O=C(Nc1ccc(N2CCN(C(=O)c3ccc(F)cc3)CC2)cc1)c1cccnc1,inactive
10,O=C(Nc1ccc(N2CCN(C(=O)c3ccc(F)cc3)CC2)cc1)c1ccncc1,inactive
11,O=C(Nc1ccc(N2CCN(C(=O)c3ccc(F)cc3)CC2)cc1)c1ccccc1,inactive
12,O=C(Nc1ccc(N2CCN(C(=O)c3ccccc3Cl)CC2)cc1)c1ccccc1,active
13,CCOc1ccc(NCc2cc3c(C)nn(-c4ccccc4)c3[nH]c2=O)cc1,inactive
14,CCOc1ccc(NCc2cc3c(-c4ccc(OC)c(OC)c4)nn(-c4ccccc4)c3[nH]c2=O)cc1,inactive
15,O=C(Nc1ccc(N2CCN(C(=O)c3ccc(F)cc3)CC2)cc1)c1cc(Br)cc(Br)c1,inactive
16,O=C(Nc1ccc(N2CCN(C(=O)c3ccccc3Cl)CC2)cc1)c1cncc(Br)c1,active
17,O=C(Nc1ccc(N2CCN(C(=O)c3ccccc3Cl)CC2)cc1)c1cccnc1,inactive

row,Structure (SMILES),outcome
1,O=C(Nc1ccc(N2CCN(C(=O)c3ccccc3)CC2)cc1)c1cc(Br)cc(Br)c1,inactive
2,O=C(Nc1ccc(N2CCN(C(=O)c3ccccc3Cl)CC2)cc1)c1ccncc1,inactive
3,O=C(Nc1ccc(N2CCN(C(=O)c3ccccc3)CC2)cc1)c1ccccn1,inactive
4,O=C(Nc1ccc(N2CCN(C(=O)c3ccc(F)cc3)CC2)cc1)c1cccc(Br)c1,inactive
5,O=C(Nc1ccc(N2CCN(C(=O)c3ccccc3)CC2)cc1)c1cccc(Br)c1,inactive
6,O=C(Nc1ccc(N2CCN(C(=O)c3ccccc3Cl)CC2)cc1)c1cccc(Br)c1,inactive
7,O=C(Nc1ccc(N2CCN(C(=O)c3ccccc3)CC2)cc1)c1ccccc1,inactive
8,O=C(Nc1ccc(N2CCN(C(=O)c3ccc(F)cc3)CC2)cc1)c1ccccn1,inactive
9,O=C(Nc1ccc(N2CCN(C(=O)c3ccccc3Cl)CC2)cc1)c1ccccn1,inactive
10,CCOc1ccc(NCc2cc3c(-c4ccc(F)cc4)nn(-c4ccccc4)c3[nH]c2=O)cc1,active
11,O=C(Nc1ccc(N2CCN(C(=O)c3ccccc3F)CC2)cc1)c1ccccc1,inactive
12,O=C(Nc1ccc(N2CCN(C(=O)c3ccc(F)cc3)CC2)cc1)c1cncc(Br)c1,active
13,O=C(Nc1ccc(N2CCN(C(=O)c3ccccc3Cl)CC2)cc1)c1cc(Br)cc(Br)c1,inactive
14,CCOc1ccc(NCc2cc3c(C(C)(C)C)nn(-c4ccc(Cl)cc4)c3[nH]c2=O)cc1,inactive
15,O=C(Nc1ccc(N2CCN(C(=O)c3ccccc3)CC2)cc1)c1cccnc1,inactive
16,O=C(Nc1ccc(N2CCN(C(=O)c3ccccc3)CC2)cc1)c1cncc(Br)c1,active
17,O=C(Nc1ccc(N2CCN(C(=O)c3ccccc3F)CC2)cc1)c1ccncc1,inactive
